Measured values: PubChem BioAssay AID430 (Sanford-Burnham Center for Chemical Genomics, 2006)
The whole screen tested about 63,000 compounds, of which about 1,100 (1.7%) were called active. The sample holds actives, similar compounds and a random draw of the others, so the mix is not that of the screen. No stated cut-off is given here; in the data, active means cytotoxicity above about 50%; inactive means the rest. Entries with a potency or affinity are not part of this list.

Assay: HPDE-C7 pancreatic duct cell viability loss – fluorescence, HTS (AID 430);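 further: cells exposed to compound for 48 hours before viability readout; 0% = vehicle and 100% = reference cytotoxic drug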
Details: HPDE-C7 pancreatic duct cells viability, at 10 µM, active compounds read high

| SMILES | cytotoxicity |
| --- | --- |
| CCc1nnc(NC(=O)CSc2nccn2-c2cc(C)cc(C)c2)s1 | 7.6% (inactive) |
| Cc1ccc(Nc2nc(N3CCOCC3)c3ccccc3n2)cc1 | 30.7% (inactive) |
| N#C/C(C(=O)NCc1ccccc1)=C1\SC(CCO)C(=O)N1c1ccccc1 (stereo not given) | 10.7% (inactive) |
| O=C(O)c1ccc(NS(=O)(=O)c2ccc3c(c2)OCCO3)cc1 | 0.3% (inactive) |
| C=CCNc1nc(-c2cccc(OC)c2O)nc2ccccc12 | -3% (inactive) |
| CCC(=O)OC1=C2C(=Nc3c(c(=O)n(C)c(=O)n3C)C2c2ccccc2)c2ccccc21 (stereo not given) | 0.2% (inactive) |
| Cc1c(C#N)c(SCC(N)=O)nc2c1CCCC2 | -21% (inactive) |
| N#CC1=C(N)Oc2cc(O)ccc2C1c1ccccc1 (stereo not given) | -11.3% (inactive) |
| CC(C)n1c(C(=O)OCC(=O)NCc2ccc3c(c2)OCO3)cc2sccc21 | 45% (inactive) |
| CCc1ccc(S(=O)(=O)NCc2csc(-c3cccnc3)n2)s1 | -5% (inactive) |
| COc1cccc(-c2nc(N3CCCCC3C)c3ccccc3n2)c1O (stereo not given) | 53% (active) |
| COc1cccc(-c2noc(CCC(=O)Nc3cccnc3)n2)c1 | 2% (inactive) |
| COc1ccccc1-c1cc(C(F)(F)F)nc(N2CCN(c3ccccc3)CC2)n1 | 29.8% (inactive) |
| Cc1ccc(S(=O)(=O)Cn2nnnc2C(CC(C)C)N2CCN(C(=O)c3ccco3)CC2)cc1 (stereo not given) | 4.4% (inactive) |
| COc1ccc2[nH]c(=O)c(CN(Cc3nnnn3Cc3ccco3)C3CCCCC3)cc2c1 | 24.6% (inactive) |
| Cn1cc(C(=O)N2CCN(C(=O)c3ccco3)CC2)c2c3ccccc3n(C)c2c1=O | -1.4% (inactive) |
| Cc1nc2ccc(F)cc2cc1C(=O)NCC1CCCO1 (stereo not given) | 14.8% (inactive) |
| COC(=O)c1cc(-c2ccc3c(c2)OCO3)nc2ccccc12 | -9.6% (inactive) |
| Nn1c(Nc2ccccc2)nc2sc3c(c2c1=O)CCC3 | 57.6% (active) |
| Cc1ccc2[nH]c(=O)c(CN(CCN3CCOCC3)C(=O)Nc3ccc(F)cc3)cc2c1 | 1.9% (inactive) |
| C=Cn1ccnc1P(=S)(c1ccc2c(c1)c1ccccc1n2CC)c1nccn1C=C | 73.4% (active) |
| COc1ccc(OC(=O)c2cc3ccccc3o2)cc1 | -0.5% (inactive) |
| Cc1cccc(NC(=O)c2cc3n(n2)C(C(F)(F)F)CC(c2ccc4c(c2)OCO4)N3)c1 (stereo not given) | 74.1% (active) |
| COCCSc1ccccc1C(=O)Nc1nncs1 | -5.4% (inactive) |
| COc1ccc(CNC(=O)C2CC(c3ccc(F)cc3)=NO2)cc1 (stereo not given) | 1% (inactive) |

| SMILES | cytotoxicity |
| --- | --- |
| Cc1[nH]c(=O)[nH]c(=O)c1NS(=O)(=O)c1ccc2c(c1)CCCC2 | 10.1% (inactive) |
| CCCn1c(C)nc2c(c1=O)c1nc3ccccc3nc1n2CCC1=CCCCC1 | -0.4% (inactive) |
| COc1ccc(C(NC(=O)c2ccco2)c2ccc(OC)c(OC)c2)cc1OC | -8.3% (inactive) |
| CCOC(=O)CC(=O)CSC1=C(C#N)C(c2ccccc2OC)CC(=O)N1 (stereo not given) | 43.6% (inactive) |
| CCCOC(=O)c1ccc(OC(=O)c2ccco2)cc1 | -5.8% (inactive) |
| Cc1ccc(C(C(=O)NC2CCCCC2)N(Cc2cccnc2)C(=O)C2COc3ccccc3O2)o1 (stereo not given) | -11.7% (inactive) |
| COc1ccc(-c2cc3ccccc3n2CC(O)CN2CCN(CCO)CC2)cc1 (stereo not given) | 52.6% (active) |
| CCOCCCNC(=O)C(NC(=O)c1ccc(=O)[nH]c1)c1ccccc1 (stereo not given) | 2.7% (inactive) |
| COc1ccc(S(=O)(=O)N2CCCC2C(=O)Nn2cnnc2)cc1 (stereo not given) | -10.2% (inactive) |
| Cc1cc(C)nc(-n2nc(C)cc2NC(=O)CN2CCc3ccccc3C2)n1 | 19.1% (inactive) |
| CCC(=O)OCCn1c(=O)c2cc3c(=O)n(CCOC(=O)CC)c(=O)c3cc2c1=O | 1.2% (inactive) |
| COc1cccc(OCC(O)CN2CCC(C)CC2)c1 (stereo not given) | 0.1% (inactive) |
| CN(C)CCCNc1ncnc2c1cnn2-c1ccccc1 | -5.5% (inactive) |
| CN(C)/C=C1\C(=O)c2ccc(N(C)C)nc2CC1c1ccccc1 (stereo not given) | 60.7% (active) |
| O=C(NCC1CCCO1)C1CCC(CNS(=O)(=O)c2ccccc2)CC1 (stereo not given) | 13.6% (inactive) |
| COc1ccccc1-c1cc(C(=O)Nc2c(F)cc(F)cc2Br)no1 | -10.6% (inactive) |
| O=C1CC(N2CCOCC2)C(=O)N1CCc1ccccc1 (stereo not given) | 5.1% (inactive) |
| COc1ccc(-c2oc3ncn(CCN4CCOCC4)c(=N)c3c2-c2ccc(OC)cc2)cc1 | 16% (inactive) |
| COc1ccccc1-c1nnc2n1N=C(c1ccc(O)c(O)c1)CS2 | 60.1% (active) |
| CCCn1nnc(NC(=O)COc2ccc(Cl)cc2)n1 | -10.6% (inactive) |
| COc1ccc(-n2c3c(cc(C(=O)Nc4ccc5c(c4)C(=O)NC5=O)c2=O)C(=O)CCC3)cc1 | 58.8% (active) |
| CCCn1c(SCC(=O)Nc2cccc(C)n2)nnc1-c1ccco1 | -2% (inactive) |
| Cc1nc(SCc2c(F)cccc2Cl)c2c(=O)n(C)c(=O)n(C)c2n1 | -26.2% (inactive) |
| O=C(Nc1cccc(C(F)(F)F)c1)C1CCCN(S(=O)(=O)c2cnc[nH]2)C1 (stereo not given) | -7.5% (inactive) |
| COC(=O)CSc1nc2ccc(NC(C)=O)cc2s1 | -5.9% (inactive) |

| SMILES | cytotoxicity |
| --- | --- |
| O=C1CC(c2ccc(F)cc2)Cc2nc(N3CCN(c4ccccc4)CC3)ncc21 (stereo not given) | 4.6% (inactive) |
| O=C(Nc1ccc(N2CCN(C(=O)c3ccco3)CC2)c(Cl)c1)c1c(F)c(F)c(F)c(F)c1F | 56% (active) |
| Cc1cc(NC(=O)CSc2nnc(-c3ccco3)n2Cc2ccco2)no1 | -9.5% (inactive) |
| COC(=O)c1c(C)oc(C)c(C(=O)OC)c1=O | 1.7% (inactive) |
| Cc1cccc(N2CCN(C(=O)c3cn(C)c(=O)c4c3c3ccccc3n4C)CC2)c1C | 53.7% (active) |
| CCC(CC)C(=O)Nc1cc(NC(=O)C(CC)CC)cc(C(=O)O)c1 | -16.6% (inactive) |
| CC(C)CCn1c(SCC(=O)OCn2nnc3ccccc3c2=O)nc2ccccc2c1=O | -1.3% (inactive) |
| Cc1cccc(Cn2c(SCCN3CCOCC3)nc3c2c(=O)n(C)c(=O)n3C)c1 | -7.8% (inactive) |
| CCOC(=O)c1c(C)nn(Cc2ccccc2)c1N | -1.6% (inactive) |
| CCOC(=O)C(C)Oc1cccc2c(=O)n(CC(=O)NCc3ccco3)ccc12 (stereo not given) | 65.7% (active) |
| Cc1nc(CNS(=O)(=O)c2ccc3c(c2)CCCC3)cs1 | -11.4% (inactive) |
| COc1ccccc1OCC(O)Cn1c(Br)nc2c1c(=O)[nH]c(=O)n2C (stereo not given) | 2.9% (inactive) |
| CCCCC(CC)C(=O)Nc1ccccc1C(=O)NC(C)C (stereo not given) | 6.3% (inactive) |
| O=C(CSc1nnc(-c2cnccn2)n1Cc1ccco1)c1ccccc1 | -4.8% (inactive) |
| Cc1cccc(OCCCCCNCCO)c1 | 9.6% (inactive) |
| Cc1oc(-c2cccc(Cl)c2)nc1CN1CCC(C(=O)N2CCN(c3ccccc3F)CC2)CC1 | 54.5% (active) |
| OC1(Cc2ccn[nH]2)CCCCC1 | 17.9% (inactive) |
| C=CCn1c(O)c(C(CC)=NCc2cccnc2)c(=O)[nH]c1=O | -2.2% (inactive) |
| CC1CCN(c2nc3ccccc3nc2C(C#N)S(=O)(=O)c2ccccc2)CC1 (stereo not given) | 12.4% (inactive) |
| O=C1CC(N2CCN(c3nc4ccccc4s3)CC2)C(=O)N1Cc1cccs1 (stereo not given) | 12.3% (inactive) |
| O=S(=O)(NCc1cccs1)c1cccc2cccnc12 | -9.6% (inactive) |
| CCN(CC)S(=O)(=O)c1ccc(Cl)c(C(=O)Nc2nncs2)c1 | 2.1% (inactive) |
| Cc1ccc2[nH]c(=O)c(CN(CCc3ccccc3)C(=O)N3CCOCC3)cc2c1 | 5.9% (inactive) |
| COC(=O)CC1=NC(=O)CS1 | 0.6% (inactive) |
| COc1cc(NC(=O)c2ccco2)c(OC)cc1NC(=O)c1cc(OC)c(OC)c(OC)c1 | 52.3% (active) |
